# Rows were chosen to be rich in hits. Some 12% of all compounds tested hit in one or more screens of this group.
# BAZ2B block = blocks human BAZ2B. AlphaScreen BAZ2B-H3K14Ac peptide displacement. Potency, µM (titrated, usually from 114 µM), hits mostly inhibitors. 4.4% of 360,000 active. AID 504333; note: nearly all actives have a fitted effect of over 60% in size
#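 AlphaScreen luminescence quantifies BAZ2B engagement of H3K14Ac peptide; the protein and biotinylated peptide are both at 50 nM final, buffer PBS pH 7.4 with 0.01% Tween-20, all steps at room temperature.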
# G9a inh = inhibitors of human histone lysine methyltransferase G9a. Q96KQ7. 8.8% of 350,000 active. Potency, µM (doses to about 102 µM), usual class: inhibitors. G9a H3K9 monomethylation, AlphaScreen, 2 h; note: nearly all actives have a fitted effect of over 75% in size
#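 Compounds were preincubated with 20 nM G9a for 15 min, after which biotinylated H3K9 peptide (500 nM) and SAM (20 uM) started a 2 h room-temperature reaction. Monomethylated product was quantified by antibody-based AlphaScreen chemiluminescence.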
# L3MBTL1 inh = blocks human L3MBTL1. Q9Y468. AlphaScreen L3MBTL1–H3K9me1 peptide binding. Potency, µM (titrated, usually from 57.1 µM), usual class: inhibitors. 0.66% of 230,000 active. AID 485360; note: nearly all actives have a fitted effect of over 60% in size
#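 AlphaScreen assay: L3MBTL1 (50 nM final) was preincubated 30 min at room temperature with biotinylated H3(1-15)K9me1 peptide (75 nM final), then 30 min with library compounds; streptavidin donor and nickel chelate acceptor beads (10 ug/mL final) added, 30 min dark.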
# Sfp PPTase inh = blocks B. subtilis Sfp PPTase activity. Q9F4F7. Biochemical Sfp PPTase activity, qHTS. Potency, µM, hits mostly inhibitors. 3.5% of 310,000 active. AID 1490;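 note: the enzyme is Sfp with the accession as filed and its product quenches rhodamine fluorescence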
#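 With Hepes-Na pH 7.6 buffer containing 10 mM MgCl2, Sfp (15 nM) modified BHQ-2-YbbR (12.5 uM) using rhodamine-CoA (5 uM). Two reads 30 minutes apart at 525/598 nm yielded each well's rate.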
# JMJD2A Tudor = JMJD2A Tudor domain (human) inhibition; AlphaScreen JMJD2A-Tudor / H3K4me3 peptide binding; Potency, µM (titrated, usually from 114 µM), actives largely listed as inhibitors; 4.4% of 390,000 active; AID 504339; note: nearly all actives have a fitted effect of over 50% in size
# HP1b binding inh = inhibitors of HP1-beta chromodomain binding to methylated histone tails; P83916; AlphaScreen HP1-beta / biotin-H3K9me3 peptide binding; Potency, µM (series often up to 114 µM), actives largely listed as inhibitors; 0.56% of 390,000 active; note: nearly all actives have a fitted effect of over 70% in size
#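 HP1-beta protein (50 nM final) preincubated 30 min at room temperature with biotinylated H3(1-18)K9me3 peptide (50 nM) in PBS pH 7.4, 0.01% Tween-20, then compound added for 30 min. AlphaScreen streptavidin donor/nickel chelate acceptor beads (10 ug/mL final), 30 min dark, luminescence read.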
# Numbers stand for hits; . = inactive; ? = inconclusive; / = no result shown; [ ] = another dose, or the depositor's remark. Calls come from the whole dose curve; as a rule, active = well fitted curve in the direction sought with a large enough effect; inconclusive = small, poorly fitted or top-dose-only effect, or another doubt; inactive = no such curve, though single readings can be large; an effect the other way counts as inactive or inconclusive.
SMILES,BAZ2B block,G9a inh,L3MBTL1 inh,Sfp PPTase inh,JMJD2A Tudor,HP1b binding inh
CNC(=O)C1CCN(C(=O)N2CC(C)Oc3ccc(Cl)cc32)CC1 (stereo unspecified),?,.,/,/,.,.
COc1cccc(-n2c(SCC(=O)Nc3cccc(C)c3)nc3c([nH]c4ccccc43)c2=O)c1,.,.,/,/,.,.
CN(C)C(=O)c1ccc(-c2cc(NCc3cccnc3)ncn2)cc1,/,.[0.501 µM],/,.,/,/
O=[N+]([O-])c1ccc(N2CCN(Cc3ccc([N+](=O)[O-])o3)CC2)cc1,31.6µM,?,.,.,20µM,?
CN(C)CCNC(=O)/C(=C/c1ccc(-c2cccc([N+](=O)[O-])c2)o1)NC(=O)c1ccccc1,.,.,.,.,.,.
COc1ccccc1C(=O)C1CCCN(C(=O)c2snnc2C)C1 (stereo unspecified),.,/,.,.,.,.
Cc1ccccc1Cn1c(=O)n(CCCCC(=O)NCCc2ccccc2)c(=O)c2ccccc21,.,.,/,/,.,.
CCS(=O)(=O)c1ncc(Cl)c(C(=O)N2CCN(c3cccc(Cl)c3)CC2)n1,.,13µM,/,/,.,.
COc1ccc(C)cc1NC(=O)C(NC(=O)c1cc(OC)c(OC)c(OC)c1)C(C)C (stereo unspecified),/,.,.,.,40µM,?
CCOc1ccc(N2C(=O)c3cccnc3C2Nc2ccc(C)c(C)c2)cc1 (stereo unspecified),.,89µM,/,.,.,.
Cc1cc(C(=O)NNc2ccccc2F)no1,.,40µM,.,.,.,.
CCOc1ccccc1-c1nc(CN2CCN(C(=O)c3ccco3)CC2)c(C)o1,.,.,/,.,.,.
O=S(=O)(c1ccc2c(c1)OCO2)N1CCN(c2nc(-c3cccs3)nc3ccccc23)CC1,/,/,/,/,.,.
COCc1nnc(NC(=O)CSCc2ccccc2)s1,?,.[0.0925 µM],.,.,.,.
CC1=C(C#N)C(c2ccc(O)cc2)C2=C(CCCC2=O)N1 (stereo unspecified),.,.,.,.,.,.
O=C(O)c1ccccc1SC1CC(=O)N(c2cccc3ccccc23)C1=O (stereo unspecified),?,/,/,16µM,22µM,?
Cc1[nH]n(-c2ccccc2)c(=O)c1N=Nc1ccc2c(c1)OCCO2,6.31µM,7.08µM,?,.,22.4µM,?
COc1ccc(N=Cc2c(O)n(-c3cccc(C)n3)c(=O)c3ccccc23)c(OC)c1,.,.,/,.,.,.
Cc1c(/C=N\NC(=O)C2COc3ccccc3O2)c2ccccc2n1C (stereo unspecified),?,.,.,.,?,.
CCCCC/C=C\C\C=C/C=C/C=C/[C@@H](SCC(N)C(=O)NCC(=O)O)[C@@H](O)CCCC(=O)O (stereo partly specified),/,/,/,.,/,/
CCc1ccc(OCC(=O)N/N=C(\C)c2ccc3c(c2)OCCO3)cc1,.,.,.,56.2µM,.,.
COc1cc(OC)cc(C(=O)Nc2nnc3n2CCS3)c1,?,?,/,/,.,.
O=C(CCS(=O)(=O)c1ccccc1)Nc1nc(-c2ccccn2)cs1,/,/,/,/,89.1µM,.
N#Cc1c(NCCO)nc(NCc2ccccc2)c2c1CCN(Cc1ccccc1)C2,45µM,?,.,.,?,.
C/C(=N\NC(=O)CN(c1ccccc1Br)S(C)(=O)=O)c1cccs1,.,/,.,.,22µM,.
SMILES,BAZ2B block,G9a inh,L3MBTL1 inh,Sfp PPTase inh,JMJD2A Tudor,HP1b binding inh
O=S(=O)(Nc1ccc(N2CCCCC2)cc1)c1cccs1,?,35.5µM,.,.,?,.
Nc1ncc(Br)cc1N=Cc1ccccc1,.,?,.,79µM,.,.
O=C(N/N=C/c1ccc([N+](=O)[O-])o1)c1cc(-c2ccncc2)nc2ccccc12,.,.,.,.,.,.
O=c1[nH]c(=O)c2ncn(C3OC(CO)C(O)C3O)c2[nH]1 (stereo unspecified),/,/,/,/,.,.
CCOCc1cc(CN2CCN(c3cccc(Cl)c3)CC2)c(O)c2ncccc12,12.6µM,.,/,/,39.8µM,.
N#Cc1cc2c(nc1SCc1nc3ccccc3[nH]1)CCC2,.,?,.,56µM,/,/
CC1(C)CC(=O)c2sc(NC(=O)C(C)(C)C)nc2C1,.,/,.,.,.,.
Fc1ccc(NC(=S)NCCN2CCOCC2)cc1,.,.,.,.,.,.
COc1ccc(/C=N/Nc2nc(N3CCCC3)nc(N3CCCC3)n2)cc1O,.,3.5µM,.,.,.,.
Cc1sc(NC(=S)NC(=O)c2ccco2)c(C#N)c1C,.,35µM,.,40µM,.,.
O=C(c1ccco1)N1CCN(Cc2ccc(F)cc2)CC1,79µM,11µM,.,.,20µM,?

# Screening results (PubChem BioAssay)
